Results: PubChem BioAssay
Active and inactive are the calls of the source.

Each molecule was assayed against Luciferin 4-monooxygenase (Photinus pyralis) (UniProt P08659) (assay: inhibition of purified Photinus pyralis luciferase – biochemical, luminescence, purified enzyme, 2006 set, primary screen (AID 1141;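 also: cell-free assay with purified firefly luciferase at 100 ng per well in PBS; test concentration not given here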)). Details: purified firefly luciferase, SteadyGlo luminescence, 30 min; higher = more signal, called active from +8 up or from −8 down.
Chain of Luciferin 4-monooxygenase (Photinus pyralis) (P08659 whole entry, looked up): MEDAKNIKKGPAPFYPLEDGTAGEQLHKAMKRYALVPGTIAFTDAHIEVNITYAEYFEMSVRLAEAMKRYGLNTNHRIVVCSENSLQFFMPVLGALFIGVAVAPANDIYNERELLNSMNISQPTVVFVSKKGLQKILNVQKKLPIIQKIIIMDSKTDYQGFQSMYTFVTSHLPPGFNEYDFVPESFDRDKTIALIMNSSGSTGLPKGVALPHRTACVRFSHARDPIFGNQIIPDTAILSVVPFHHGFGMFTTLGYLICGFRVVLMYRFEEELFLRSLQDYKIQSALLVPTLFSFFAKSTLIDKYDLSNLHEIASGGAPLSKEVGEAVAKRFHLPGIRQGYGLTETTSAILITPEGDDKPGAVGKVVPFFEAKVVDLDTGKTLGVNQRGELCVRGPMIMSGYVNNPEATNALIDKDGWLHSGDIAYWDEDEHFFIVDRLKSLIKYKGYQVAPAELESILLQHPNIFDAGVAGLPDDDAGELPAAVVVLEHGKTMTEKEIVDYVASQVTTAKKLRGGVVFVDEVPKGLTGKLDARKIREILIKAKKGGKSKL

z-score, inactive:
COc1ccccc1CN1C(=O)c2ccccc2[C@@H](C(=O)NCc2ccccc2)[C@@H]1c1ccc(CO)cc1 -0.898
COCCOC(=O)N1C(=O)[C@@]2(c3ccccc31)[C@H](C(N)=O)[C@H]1C(=O)O[C@H](c3ccccc3)[C@H](c3ccccc3)N1[C@@H]2c1ccc(O)cc1 -1.65
C=C(/C(=C/C[C@H](OC(C)=O)c1ccc(OCCO)cc1)c1cc(C(=O)OC)ccc1OC)C(C)C -2.33
COCCCNC(=O)[C@@]1(Sc2ccc(C)cc2)CC(=O)N(Cc2ccccc2Cl)[C@@H]1c1ccc(CO)cc1 1.14
O=C(O)[C@H](Cc1ccccc1)n1cc(-c2ccccc2)nn1 0.899
CC(C)[Si](C#CCCCC#N)(Oc1ccccc1Br)C(C)C -0.277
C=CC1c2cc(O)c(OC)cc2CCN1Cc1cccc(OC(F)(F)F)c1 (centres undefined) 0.454
O=C1OCCC=C[C@H]2OC34C=CCN(Cn5nnc6ccccc65)C(=O)[C@H]3N(CCO)C(=O)[C@@H]4C12 (some centres undefined) 0.612
CC(C)[Si](C#C[Si](C(C)C)(C(C)C)C(C)C)(O[C@H](C)c1cn(Cc2ccccc2)nn1)C(C)C -0.398
